Data reported in PubChem BioAssay AID1159580 (chemical genetic matrix, 2015).
About 2,000 (36%) of roughly 5,500 compounds were called active. Roughly 18% stayed inconclusive and do not appear here. The list shows a part of the results. A number with no mark means an inactive call. No stated cut-off is given here; in the data, active means normalized growth mostly below about 0.91 (no sharp cut-off); inconclusive means no clear call, values can overlap the other calls; inactive means mostly above about 0.92.

Assay: chemical genetic growth profiling, strain panel (AID 1159580);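 further: tested at 20 µM; growth read once vehicle control cultures reached saturation at 30 °C; 1 = growth at the plate median or of vehicle wells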
Settings: growth OD

Molecule COc1ccc(CC(=O)c2ccc(O)cc2O)cc1 has a normalized growth (S. cerevisiae deletion strains, locus YKL068W, stronger effect = lower value) of 0.98, a normalized growth (S. cerevisiae deletion strains, locus YKL085W, strain MDH1 (second series), stronger effect = lower value) of 0.992 and a normalized growth (S. cerevisiae deletion strains, locus YKL085W, strain MDH1, stronger effect = lower value) of 0.992. The normalized growth (S. cerevisiae deletion strains, locus YKL160W, strain elf1, stronger effect = lower value) was 0.938, the normalized growth (S. cerevisiae deletion strains, locus YKL190W, strain CNB1, stronger effect = lower value) was 0.975 and the normalized growth (S. cerevisiae deletion strains, locus YKR001C, strain vps1, stronger effect = lower value) was 0.766 (active). It also gave a normalized growth (S. cerevisiae deletion strains, locus YKR026C, strain gcn3, stronger effect = lower value) of 0.988, a normalized growth (S. cerevisiae deletion strains, locus YKR091W, strain srl3, stronger effect = lower value) of 0.988 and a normalized growth (S. cerevisiae deletion strains, locus YLL001W, strain dnm1, stronger effect = lower value) of 0.944. The normalized growth (S. cerevisiae deletion strains, locus YLL026W, stronger effect = lower value) was 0.993, the normalized growth (S. cerevisiae deletion strains, locus YLL041C, strain sdh2, stronger effect = lower value) was 0.99 and the normalized growth (S. cerevisiae deletion strains, locus YLR027C, strain aat2, stronger effect = lower value) was 0.997. The normalized growth (S. cerevisiae deletion strains, locus YLR039C, strain RIC1, stronger effect = lower value) was 0.686, the normalized growth (S. cerevisiae deletion strains, locus YLR058C, strain SHM2, stronger effect = lower value) was 0.946 and the normalized growth (S. cerevisiae deletion strains, locus YLR102C, strain apc9, stronger effect = lower value) was 0.966. For the same molecule, the normalized growth (S. cerevisiae deletion strains, locus YLR113W, strain HOG1, stronger effect = lower value) was 0.938, the normalized growth (S. cerevisiae deletion strains, locus YLR221C, strain rsa3, stronger effect = lower value) was 0.955 and the normalized growth (S. cerevisiae deletion strains, locus YLR258W, strain gsy2, stronger effect = lower value) was 0.984. For the same molecule, the normalized growth (S. cerevisiae deletion strains, locus YLR262C, strain YPT6 (second series), stronger effect = lower value) was 0.768 (active), the normalized growth (S. cerevisiae deletion strains, locus YLR262C, strain YPT6, stronger effect = lower value) was 0.669 and the normalized growth (S. cerevisiae deletion strains, locus YLR268W, strain sec22, stronger effect = lower value) was 0.931. It also gave a normalized growth (S. cerevisiae deletion strains, locus YLR320W, strain mms22, stronger effect = lower value) of 0.895, a normalized growth (S. cerevisiae deletion strains, locus YLR330W, strain CHS5, stronger effect = lower value) of 0.923 and a normalized growth (S. cerevisiae deletion strains, locus YLR342W, strain FKS1 (second series), stronger effect = lower value) of 0.864. The normalized growth (S. cerevisiae deletion strains, locus YLR342W, strain FKS1, stronger effect = lower value) was 0.972, the normalized growth (S. cerevisiae deletion strains, locus YLR357W, strain rsc2, stronger effect = lower value) was 1.01 and the normalized growth (S. cerevisiae deletion strains, locus YLR370C, strain arc18, stronger effect = lower value) was 0.978. For the same molecule, the normalized growth (S. cerevisiae deletion strains, locus YLR371W, strain rom2, stronger effect = lower value) was 0.86 (active), the normalized growth (S. cerevisiae deletion strains, locus YLR384C, strain iki3, stronger effect = lower value) was 0.999 and the normalized growth (S. cerevisiae deletion strains, locus YLR418C, strain cdc73, stronger effect = lower value) was 0.744 (active). The normalized growth (S. cerevisiae deletion strains, locus YML016C, strain PPZ1, stronger effect = lower value) was 0.976, the normalized growth (S. cerevisiae deletion strains, locus YML032C, strain rad52, stronger effect = lower value) was 0.938 and the normalized growth (S. cerevisiae deletion strains, locus YML120C, strain ndi1, stronger effect = lower value) was 0.988. The normalized growth (S. cerevisiae deletion strains, locus YML124C, strain tub3, stronger effect = lower value) was 0.981, the normalized growth (S. cerevisiae deletion strains, locus YMR058W, strain fet3, stronger effect = lower value) was 0.969 and the normalized growth (S. cerevisiae deletion strains, locus YMR078C, strain ctf18, stronger effect = lower value) was 0.956. The normalized growth (S. cerevisiae deletion strains, locus YMR125W, strain sto1, stronger effect = lower value) was 0.997, the normalized growth (S. cerevisiae deletion strains, locus YMR129W, stronger effect = lower value) was 0.993 and the normalized growth (S. cerevisiae deletion strains, locus YMR205C, strain PFK2, stronger effect = lower value) was 0.92. For the same molecule, the normalized growth (S. cerevisiae deletion strains, locus YMR223W, strain ubp8, stronger effect = lower value) was 0.952, the normalized growth (S. cerevisiae deletion strains, locus YMR231W, strain pep5, stronger effect = lower value) was 0.968 and the normalized growth (S. cerevisiae deletion strains, locus YMR307W, strain GAS1, stronger effect = lower value) was 0.688. For the same molecule, the normalized growth (S. cerevisiae deletion strains, locus YNL067W, strain RPL9B, stronger effect = lower value) was 0.945, the normalized growth (S. cerevisiae deletion strains, locus YNL071W, strain lat1, stronger effect = lower value) was 0.851 (active) and the normalized growth (S. cerevisiae deletion strains, locus YNL128W, strain TEP1, stronger effect = lower value) was 0.98. The normalized growth (S. cerevisiae deletion strains, locus YNL153C, strain GIM3, stronger effect = lower value) was 0.978, the normalized growth (S. cerevisiae deletion strains, locus YNL183C, strain NPR1, stronger effect = lower value) was 0.91 and the normalized growth (S. cerevisiae deletion strains, locus YNL209W, strain ssb2, stronger effect = lower value) was 0.998. For the same molecule, the normalized growth (S. cerevisiae deletion strains, locus YNL233W, strain BNI4, stronger effect = lower value) was 0.935, the normalized growth (S. cerevisiae deletion strains, locus YNL248C, strain rpa49, stronger effect = lower value) was 0.987 and the normalized growth (S. cerevisiae deletion strains, locus YNL250W, strain rad50, stronger effect = lower value) was 1.02. The normalized growth (S. cerevisiae deletion strains, locus YNL271C, strain bni1, stronger effect = lower value) was 0.964, the normalized growth (S. cerevisiae deletion strains, locus YNL298W, strain CLA4, stronger effect = lower value) was 0.949 and the normalized growth (S. cerevisiae deletion strains, locus YNL307C, strain MCK1, stronger effect = lower value) was 0.699 (active). It also gave a normalized growth (S. cerevisiae deletion strains, locus YNL322C, strain KRE1 (second series), stronger effect = lower value) of 0.971, a normalized growth (S. cerevisiae deletion strains, locus YNL322C, strain KRE1, stronger effect = lower value) of 0.952 and a normalized growth (S. cerevisiae deletion strains, locus YNR049C, strain mso1, stronger effect = lower value) of 0.986. The normalized growth (S. cerevisiae deletion strains, locus YNR052C, strain pop2, stronger effect = lower value) was 0.973, the normalized growth (S. cerevisiae deletion strains, locus YOL012C, strain htz1) was 1.38 and the normalized growth (S. cerevisiae deletion strains, locus YOL147C, strain pex11, stronger effect = lower value) was 0.908 (active). For the same molecule, the normalized growth (S. cerevisiae deletion strains, locus YOR001W, strain rrp6, stronger effect = lower value) was 0.998, the normalized growth (S. cerevisiae deletion strains, locus YOR061W, strain CKA2, stronger effect = lower value) was 0.983 and the normalized growth (S. cerevisiae deletion strains, locus YOR069W, strain VPS5, stronger effect = lower value) was 0.965. For the same molecule, the normalized growth (S. cerevisiae deletion strains, locus YOR070C, strain gyp1, stronger effect = lower value) was 0.962, the normalized growth (S. cerevisiae deletion strains, locus YOR080W, strain dia2, stronger effect = lower value) was 0.999 and the normalized growth (S. cerevisiae deletion strains, locus YOR083W, strain WHI5, stronger effect = lower value) was 0.946. The normalized growth (S. cerevisiae deletion strains, locus YOR106W, strain vam3, stronger effect = lower value) was 0.952, the normalized growth (S. cerevisiae deletion strains, locus YOR136W, strain idh2, stronger effect = lower value) was 0.972 and the normalized growth (S. cerevisiae deletion strains, locus YOR144C, strain elg1, stronger effect = lower value) was 0.966. The normalized growth (S. cerevisiae deletion strains, locus YOR184W, strain ser1, stronger effect = lower value) was 0.831 (active), the normalized growth (S. cerevisiae deletion strains, locus YOR231W, strain MKK1, stronger effect = lower value) was 0.953 and the normalized growth (S. cerevisiae deletion strains, locus YOR265W, strain rbl2, stronger effect = lower value) was 0.974. It also gave a normalized growth (S. cerevisiae deletion strains, locus YOR270C, strain vph1, stronger effect = lower value) of 0.84, a normalized growth (S. cerevisiae deletion strains, locus YOR290C, strain snf2, stronger effect = lower value) of 0.929 and a normalized growth (S. cerevisiae deletion strains, locus YOR316C, strain cot1, stronger effect = lower value) of 0.966. For the same molecule, the normalized growth (S. cerevisiae deletion strains, locus YPL051W, strain arl3, stronger effect = lower value) was 0.885 (active), the normalized growth (S. cerevisiae deletion strains, locus YPL078C, strain atp4, stronger effect = lower value) was 0.911 and the normalized growth (S. cerevisiae deletion strains, locus YPL106C, strain sse1, stronger effect = lower value) was 1.02. For the same molecule, the normalized growth (S. cerevisiae deletion strains, locus YPL240C, strain hsp82, stronger effect = lower value) was 0.978, the normalized growth (S. cerevisiae deletion strains, locus YPL256C, strain CLN2, stronger effect = lower value) was 0.969 and the normalized growth (S. cerevisiae deletion strains, locus YPR119W, strain clb2, stronger effect = lower value) was 0.975. The normalized growth (S. cerevisiae deletion strains, locus YPR141C, strain kar3, stronger effect = lower value) was 0.983, the normalized growth (S. cerevisiae deletion strains, locus YPR163C, strain tif3, stronger effect = lower value) was 0.752 (active) and the normalized growth (S. cerevisiae deletion strains, locus YPR167C, strain met16, stronger effect = lower value) was 0.97. It also gave a normalized growth (S. cerevisiae deletion strains, strain wtn01, stronger effect = lower value) of 0.919 and a normalized growth (S. cerevisiae strains, strain wild type, stronger effect = lower value) of 0.95.
